Most compounds without a hit are left out; they make up all but 3.3% or so of the library.
Mcl1-Noxa inh: Mcl-1/Noxa interaction inhibition. Q07820. TR-FRET Mcl-1/Noxa peptide binding, 2 h. inhibition, % at 21.7 µM. 220,000 compounds, 1.5% hits. AID 1022;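 active = compounds that cut the protein-peptide binding signal by more than 50% relative to plate controls in a single-dose test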;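 note: His-tagged Mcl-1 with rhodamine Noxa BH3 peptide and terbium anti-His antibody; 0% = Mcl-1 plus Noxa peptide wells and 100% = peptide-only wells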
Mcl1 Bid PPI: disrupts binding of human Mcl-1 to Bid peptide; TR-FRET Mcl-1/Bid-Dy647 peptide binding, 1536-well; inhibition, % at 21.7 µM; 220,000 compounds, 0.97% hits; AID 1021;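 active = compounds that cut the binding signal by more than half at the single screening dose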;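 note: His-tagged Mcl-1 with europium anti-His antibody binding Bid BH3 peptide; 0% = Mcl-1 plus peptide wells and 100% = peptide-only wells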
eIF4E 4G PPI: eIF4E/eIF4G interaction inhibition in translation initiation; P63073+Q04637; TR-FRET eIF4E-eIF4GI(517-606) binding, 2 h; inhibition, % at 21.7 µM; 220,000 compounds, 0.37% hits;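 note: 0% = full FRET control wells and 100% = background wells lacking eIF4GI fragment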
Target sequence (P63073 whole entry, looked up, the tested form may be a part): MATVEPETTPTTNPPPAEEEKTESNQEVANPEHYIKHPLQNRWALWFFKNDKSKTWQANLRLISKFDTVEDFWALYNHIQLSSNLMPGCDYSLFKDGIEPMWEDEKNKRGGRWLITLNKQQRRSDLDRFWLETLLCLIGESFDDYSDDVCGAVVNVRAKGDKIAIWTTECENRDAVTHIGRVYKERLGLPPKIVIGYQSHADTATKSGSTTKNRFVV
Target sequence (Q04637 whole entry, looked up, the tested form may be a part): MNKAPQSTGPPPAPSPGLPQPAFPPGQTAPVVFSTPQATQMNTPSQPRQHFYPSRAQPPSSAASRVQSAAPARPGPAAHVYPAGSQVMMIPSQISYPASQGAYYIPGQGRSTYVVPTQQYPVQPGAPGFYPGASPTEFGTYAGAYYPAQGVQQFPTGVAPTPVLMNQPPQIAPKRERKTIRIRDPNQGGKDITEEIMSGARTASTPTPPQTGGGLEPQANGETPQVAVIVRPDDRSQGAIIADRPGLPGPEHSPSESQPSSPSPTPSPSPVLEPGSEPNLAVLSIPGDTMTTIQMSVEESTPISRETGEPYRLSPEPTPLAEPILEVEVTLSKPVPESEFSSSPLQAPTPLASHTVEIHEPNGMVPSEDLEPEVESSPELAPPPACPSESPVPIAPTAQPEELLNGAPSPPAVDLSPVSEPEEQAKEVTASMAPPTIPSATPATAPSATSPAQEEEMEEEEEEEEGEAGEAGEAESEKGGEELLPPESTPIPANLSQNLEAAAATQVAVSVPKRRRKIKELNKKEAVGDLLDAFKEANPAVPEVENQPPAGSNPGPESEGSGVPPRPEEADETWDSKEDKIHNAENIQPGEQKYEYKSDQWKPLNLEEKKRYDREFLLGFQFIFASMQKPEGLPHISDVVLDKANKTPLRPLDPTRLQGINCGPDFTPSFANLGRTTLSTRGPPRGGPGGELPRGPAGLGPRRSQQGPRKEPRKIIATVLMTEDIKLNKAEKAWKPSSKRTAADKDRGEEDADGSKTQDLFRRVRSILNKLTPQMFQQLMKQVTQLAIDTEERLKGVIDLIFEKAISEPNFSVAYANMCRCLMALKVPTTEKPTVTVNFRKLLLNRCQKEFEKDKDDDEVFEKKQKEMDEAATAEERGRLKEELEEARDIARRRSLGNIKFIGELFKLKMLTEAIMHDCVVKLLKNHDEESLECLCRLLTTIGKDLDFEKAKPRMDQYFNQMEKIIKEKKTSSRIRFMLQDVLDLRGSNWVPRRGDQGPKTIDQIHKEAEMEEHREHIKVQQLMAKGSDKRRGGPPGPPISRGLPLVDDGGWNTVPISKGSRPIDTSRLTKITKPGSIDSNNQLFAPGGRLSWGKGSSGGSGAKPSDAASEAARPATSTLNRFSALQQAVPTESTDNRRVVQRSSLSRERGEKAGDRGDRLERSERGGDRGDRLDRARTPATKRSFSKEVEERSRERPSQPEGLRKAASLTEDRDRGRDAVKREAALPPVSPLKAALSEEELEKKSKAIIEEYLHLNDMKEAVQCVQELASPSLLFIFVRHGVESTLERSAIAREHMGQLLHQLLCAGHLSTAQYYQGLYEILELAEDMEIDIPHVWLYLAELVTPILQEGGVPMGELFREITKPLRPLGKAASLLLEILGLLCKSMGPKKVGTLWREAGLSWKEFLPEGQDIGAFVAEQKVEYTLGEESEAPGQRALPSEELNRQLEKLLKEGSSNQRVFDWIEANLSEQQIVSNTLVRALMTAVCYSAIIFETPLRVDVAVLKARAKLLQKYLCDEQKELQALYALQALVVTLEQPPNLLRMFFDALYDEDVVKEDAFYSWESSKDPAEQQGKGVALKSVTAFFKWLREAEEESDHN
Bim-Mcl-1: inhibitors of Bim-Mcl-1 interaction, human | Bead-based flow cytometry, Bim peptide-Mcl-1 binding | inhibition, % at 10 µM | 190,000 compounds, 0.1% hits | AID 1009; in the data active = inhibition above about 40%;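 note: 0% = no compound tracer wells and 100% = peptide blocker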
14-3-3 Bad PPI: disrupts binding of bovine 14-3-3 zeta to phospho-Bad peptide; P63103; TR-FRET 14-3-3zeta/Dy647-pBad peptide displacement, 1 h; inhibition, % at 21.7 µM; 220,000 compounds, 0.71% hits;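 active = inhibition above about 70%, limit read from the data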;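 note: 0% = full 14-3-3 plus peptide FRET controls and 100% = background without 14-3-3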
NCF1 inh: blocks human p47phox regulatory protein of NADPH oxidases; inhibition, % at 24.7 µM; 220,000 compounds, 0.53% hits; p47phox/p22phox peptide binding, fluorescence polarization, 2 h; P14598;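 note: 0% = p47phox with labelled peptide and 100% = labelled peptide alone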
Numbers without * were called inactive; x = not tested or not shown; + = active, no number; [ ] = another dose, or the depositor's remark.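 Rule for the calls, unless noted: active = inhibition above about 30% (limit read from the data); inactive = the rest.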

SMILES	Mcl1-Noxa inh	Mcl1 Bid PPI	eIF4E 4G PPI	Bim-Mcl-1	14-3-3 Bad PPI	NCF1 inh
CCc1c(C)sc(NC(=O)OC)c1C(=O)N1CCCCC1	16	8	-9	-5	-1	37*
S=C1NCN(C2CCCCC2)CN1c1ccccc1	-1	-29	0	x	-3	-8
Cc1ccc(/C=C/C(=O)OCn2nnc3ccccc3c2=O)o1	-18	-83	-7	x	-5	-16
O=[N+]([O-])c1cccc(-c2nnc(-c3ccc4c(c3)OCO4)o2)c1	62*	60*	-4	1	43	30
O=C(O)COc1ccccc1/C=N/Nc1ccc(S(=O)(=O)Nc2ccc(Cl)cc2)cc1[N+](=O)[O-]	73*	23	2	0	21	-6
COCCn1nnnc1C(C(C)C)N1CCCC(C)C1 (centres undefined)	20	-11	2	0	5	3
COc1cc(CN(C(=O)c2ccco2)c2ccc(C)cc2)ccc1O	6	-3	37*[fluorescence artefact?]	-3	1	5
O=C(O)CSc1cc(NS(=O)(=O)c2cccc([N+](=O)[O-])c2)c2ccccc2c1O	76*	16	24	x	86*	11
CSc1nc(C)cc(C)c1C#N	x	x	x	0	x	x
CN(C)S(=O)(=O)c1cccc(C(=O)N=C2N=C3C=CC(Cl)=CN3Cc3ccccc32)c1	-15	3	-7	x	-4	-34
CC(C)(C)Cc1nnc(NC(=O)Cc2cccs2)s1	60*	-30	25	-6	34	-32
CCN(CCNC(=O)C1CCCN(Cc2nc(-c3ccc(OC)cc3)oc2C)C1)c1ccccc1 (centres undefined)	12	-69	6	0	86*	-2
COCCNC(=O)C(=O)NNC(=O)c1ccccc1OC	-13	-33	1	-2	-6	20
Cc1nc(S/C(=C\c2ccc(-c3ccc(C(=O)O)c(Cl)c3)o2)C(=O)O)n[nH]1	93*	55*	10	x	86*	-17
Cc1ccc(NC(=O)c2ccc3c(c2)OCCO3)cc1S(=O)(=O)Nc1cccc(Cl)c1	6	22	-2	5	6	-35
Cc1sc(NC(=O)c2cc(-c3ccc(Cl)cc3)nc3ccccc23)c(C(N)=O)c1C	77*	77*	-19	1	79*	-41
O=C(Nc1ccc2nc(-c3ccco3)c(-c3ccco3)nc2c1)N1CCCCCC1	105*	59*	28	16	35	-29
O=c1c2ccccc2nc(/C=C/c2ccccc2)n1CCc1ccccc1	5	12	2	-4	0	-15
O=C(Nc1ccc([N+](=O)[O-])cc1)c1cc(-c2ccccn2)nc2c(Cl)cccc12	49	42	15	5	71*	-6
COc1ccc(C(=O)CSc2ccc(-c3ccco3)nn2)cc1	40	-10	2	-2	-5	-1
CN(Cc1ccc(-n2cccn2)cc1)Cc1nc(-c2cnccn2)no1	-4	-39	4	-1	-4	-5
O=C(c1cnccn1)N(Cc1cccs1)C1(C(=O)NC2CCCC2)CCCCC1	13	10	-2	-24	0	4
CCn1c(=N)c(S(=O)(=O)c2ccccc2)cc2c(=O)n3ccccc3nc21	19	9	-3	2	79*	18
O=c1[nH]cc([N+](=O)[O-])cc1Br	5	-11	-2	-3	22	-3
O=C(O)C[C@@H]1C(=O)O[C@@H]2C(COC(=O)c3cc(O)c(O)c(O)c3)O[C@@H](OC(=O)c3cc(O)c(O)c(O)c3)[C@@H](OC(=O)c3cc(O)c(O)c4c3[C@H]1[C@H](O)C(=O)O4)[C@H]2OC(=O)c1cc(O)c(O)c(O)c1 (some centres undefined)	100*	76*	38*	x	81*	-70
COc1ccc(NC(=O)CN2C(=O)/C(=C3\SC(=S)N(C4CCS(=O)(=O)C4)C3=O)c3ccccc32)cc1 (centres undefined)	89*	91*	7	x	60	52*
CC(C)Cc1cc(CN2CCC(CO)(Cc3cccc(C(F)(F)F)c3)CC2)[nH]n1	16	9	0	-3	-8	+
Cn1cnnc1SCC(=O)Nc1nc(-c2ccccc2)cs1	56*	-5	2	-2	-2	-12
CCCCNC(=O)c1cc(C)nc2ccccc12	3	-6	4	x	1	-20
Oc1ccc(Nc2nc3ccccc3nc2Nc2ccc(O)cc2)cc1	82*	24	0	1	62	66*
